Measurements published in PubChem BioAssay (NCATS).
Records with an inconclusive call do not appear. Where a call stands in place of a potency, no number is given. Active and inactive are the calls of the source. Calls follow the shape of the dose curve; as a rule, active = well fitted inhibition curve with a large enough effect; inconclusive = small, poorly fitted or top-dose-only effect; inactive = no such curve, though single readings can be large or run the other way.

biological target: Retinaldehyde dehydrogenase 3 (Homo sapiens) (UniProt P47895); experiment: qHTS for Inhibitors of the Aldehyde Dehydrogenase Family (ALDH1A3) Primary screen (AID 2061315); conditions: ALDH inhibition qHTS; series mostly up to 56 µM

| SMILES | Potency | activity change, negative = inhibition |
| --- | --- | --- |
| Cc1c(C(=O)O)[nH]c2c1C(=O)CC(c1ccco1)C2 (stereo not given) | inactive |  |
| CCN(Cc1cccs1)c1ncnc2ccc(-c3ccc4c(c3)OCO4)cc12 | inactive |  |
| O=C(Nc1ccc(-c2nc3ccccc3[nH]2)cc1)c1ccc(-c2ccccc2)cc1 | inactive |  |
| COc1cc2c(cc1OC)CN(C(=O)/C=C/c1c(-c3ccccc3)n(C)c3ncccc13)CC2 | inactive |  |
| O=C(OCC#CCNc1nnc(-c2cccc3ccccc23)o1)c1cccs1 | inactive |  |
| Cc1ccc([S+](=O)([O-])Nc2nn3c(=O)c4ccccc4nc3s2)cc1C | inactive |  |
| N#Cc1c(-c2cccs2)no[n+]1[O-] | inactive |  |
| S=C(Nc1cc(Cl)ccn1)N1CCN(c2ccc(Cl)cc2Cl)CC1 | inactive |  |
| Cc1ccc(NS(=O)(=O)c2cc3c(cc2-c2ccsc2)NC(=O)CO3)cc1C | inactive |  |
| Cc1ccc(N2CCN(S(=O)(=O)c3ccc4c(c3)CC(=O)N4)CC2)cc1 | inactive |  |
| c1cncc(-c2ccc3ncnc(NCc4ccc5c(c4)OCO5)c3c2)c1 | inactive |  |
| CCC/C=C/c1cc2c(C=O)c(O)c(CC=C(C)C)cc2o1 | inactive |  |
| CS(=O)(=O)c1ccc(C(=O)OCC(=O)N2CCN(Cc3ccccc3)CC2)cc1[N+](=O)[O-] | inactive |  |
| CS(=O)(=O)Nc1cccc(-c2cc(F)c(S(=O)(=O)N3CCN(S(=O)(=O)c4ccc5c(c4)OCCO5)CC3)cc2F)c1 | inactive |  |
| CCCC1CCN(C(=O)COC(=O)c2ccc(S(C)(=O)=O)c([N+](=O)[O-])c2)CC1 | inactive |  |
| Cc1ccnc(NC(=S)N2CCN(c3ccccc3C(F)(F)F)CC2)c1 | inactive |  |
| COc1ccc2ncnc(NCc3cccs3)c2c1-c1ccc2c(c1)OCO2 | inactive |  |
| O=C1CCCC2=C1C(c1ccccc1I)N=C(Nc1nc3ccccc3o1)N2 (stereo not given) | inactive |  |
| CCOC(=O)c1nn(-c2ccc(OC)cc2)c(=O)c2c(N)scc12 | inactive |  |
| CN(CC(=O)Nc1ccc(N2CCOCC2)cc1)Cc1cccc2ccccc12 | inactive |  |

| SMILES | Potency | activity change, negative = inhibition |
| --- | --- | --- |
| O=S1(=O)N=C(Oc2ccc3ccccc3c2)c2ccccc21 | inactive |  |
| CN1CCN(c2ccc(CNc3nn4c(=O)c5ccccc5nc4s3)cc2)CC1 | inactive |  |
| COc1cccc(CNc2ccc(S(=O)(=O)Nc3cccs3)cc2)c1O |  | -2.44% [at 11.2 µM] (inactive) |
| O=C(O)c1ccc(-c2ccc(NC(=O)c3cccs3)cn2)cc1 | inactive |  |
| Nc1ccc(-c2ccnc(NCCCNC(=O)c3c(Cl)cccc3Cl)n2)cc1 | inactive |  |
| COc1ccccc1O[C@@H]1O[C@H](CO)[C@H](O)[C@H](O)[C@H]1O | inactive |  |
| O=c1c2ccccc2nc2sc(NS(=O)(=O)c3ccc4c(c3)CCC4)nn12 | inactive |  |
| FC(F)(F)c1ccccc1-c1nc(NCc2ccc(-c3ccc(Cl)c(Cl)c3)cc2)c2ccccc2n1 | inactive |  |
| CC(=O)Nc1sc2c(c1-c1ccc(OC(F)(F)F)cc1)CCNC2 | inactive |  |
| Cn1c2cc([N+](=O)[O-])sc2c2cnn(Cc3ccccc3F)c(=O)c21 | inactive |  |
| Cc1ccc(N2CCN(C(=S)Nc3cc(C)ccn3)CC2)cc1 | inactive |  |
| O=C1c2ccccc2NC(c2ccc(-c3cccc(Cl)c3)o2)N1O (stereo not given) | inactive |  |
| O=S1(=O)N=C(Oc2ccc(Br)cc2)c2ccccc21 | inactive |  |
| O=C(O)c1cccc(-n2cccc2/C=C2/NC(=O)N(c3cccc(Cl)c3)C2=O)c1 | inactive |  |
| Fc1cccc(CNc2nc(-c3ccccc3C(F)(F)F)nc3ccccc23)c1 | inactive |  |
| CN(C)c1ccc(-c2nc3ncc(Cl)c(N4CCN(CC(=O)Nc5nccs5)CC4)c3[nH]2)cc1 | inactive |  |
| Cc1ccc(CN(C)c2nc(-c3ccccc3C(F)(F)F)nc3ccccc23)cc1 | inactive |  |
| N#Cc1nc(-c2cccc3ccccc23)oc1Nc1ccccc1 | inactive |  |
| COc1cc(/C=C2/C(=O)Nc3ccccc32)cc(OC)c1O | inactive |  |
| O=[S+]([O-])(Nc1ccc2ccccc2c1)c1ccc(NCc2ccc(Cl)cc2O)cc1 | inactive |  |
